Out of some 48,000 compounds screened, about 13,000 (27%) showed an effect of 50% or more. The list shows a part of the results.

This assay has as its system Wolbachia pipientis. Description: Anti-Wolbachia Cell-Based Screen. The assay is classed as functional. On the set-up: scale not given: in the data most compounds retested in dose-response had high values. To be noted: 5 µM.
Take `c1cc(-c2nnc3sc(CCN4CCCC4)nn23)ccn1`: the “Percent Effect” value stood at 107.3%. In the case of `COCC(=O)N1CCCC(c2nc(N(C)C)ncc2-c2ccccc2)C1` (configuration not stated) it was 96.39%. In the case of `CS(=O)(=O)N1CC2(CCN(c3nccs3)CC2)c2ccccc21` it was 6.686%. In the case of `COc1cccc2c1OCC(C(=O)N(C)CCCc1cnn(C)c1)C2` (configuration not stated) it was -4.921%; in that of `CC1COCCN1Cc1nc(-c2cccc(Br)c2)no1` (configuration not stated), 7.569%; in that of `CC(Cn1cncn1)NC(=O)NCC(C)(C)c1ccc(F)cc1` (configuration not stated), 10.62%. On to `Cc1nc(CC(=O)N2CCC3(CC2)CC(=O)N(CC2CCCO2)C3)cs1` (configuration not stated), for which the “Percent Effect” value is recorded as 8.939%.

With `N[C@H]1CN(C(=O)c2ccc3[nH]c(CO)nc3c2)C[C@@H]1c1ccccc1`, the “Percent Effect” value is 103.3%.

Consider `O=C(c1cnn2cc(CCO)cnc12)N1CCOC(C(F)(F)F)C1` (configuration not stated), for which the “Percent Effect” value is given as -0.009577%. In the case of `CN(C)C(=O)COCc1nn(C)c2c1CCN(Cc1ccco1)C2.O=C(O)C(F)(F)F`, the “Percent Effect” value is -2.792%.

Consider `Cc1cc(NC(=O)Cn2ccccc2=O)n(C)n1`, for which the “Percent Effect” value is reported as -5.406%. In the case of `CC(C)(O)c1cn(C2CCN(C(=O)CCC(F)(F)F)CC2)nn1` it was 13.09%; in that of `CC(C#N)CN(C)Cc1ccc(Cl)c2cccnc12` (configuration not stated), -6.534%. `Cc1ncc(C(=O)Nc2cncnc2N(C)C)c(Cl)c1Cl`: the “Percent Effect” value is -6.041%. Under `Cc1cc(Cl)cc(C)c1CNC1CCN(CC(=O)N(C)C)CC1` stands -21.25%. In the case of `CCO[C@@H]1CC[C@H]2[C@H]1OCCN2S(=O)(=O)C1CC1`, the “Percent Effect” value stood at 110.7%. Under `CS(=O)(=O)N1CCC(NCC2(N3CCOCC3)CCCCC2)CC1` stands -12.17%; under `CS(=O)(=O)NC[C@]12COC[C@H]1CN(C(=O)C1CC(F)(F)C1)C2`, 112.2%. Consider `CN(Cc1ccc(Cl)s1)C(=O)Cn1nc(-c2ccc(F)cc2)oc1=O`, for which the “Percent Effect” value is -64%. Regarding `O=C(NCCCNc1ccccn1)NCC1CCS(=O)(=O)C1` (configuration not stated), the “Percent Effect” value is 10.33%. In the case of `O=C(c1cnccn1)N1CCC(Cc2cnc3[nH]ccc3c2)CC1` it was 109.1%; in that of `Cc1nc(C(=O)N(CC(=O)N(C)C)CC(F)(F)F)c2ccccn12`, 1.81%; in that of `Cc1ccc(CN2CCC3(CC2)COCCN3S(C)(=O)=O)o1.O=C(O)C(F)(F)F`, 105%.

With `CC(C)CCC1=NC2(CCN(C(=O)CN3CCCC3=O)CC2)C(=O)N1`, the “Percent Effect” value is given as 0.2617%. Under `O=C([C@@H]1C[C@@H]2CCN(C3CCOCC3)C[C@@H]2O1)N1CCOCC1` stands 114%. Under `COCCN(C)CCN1CC2(CCN(C(=O)C3CCOC3)CC2)OC1=O` (configuration not stated) stands -2.366%; under `CN(C)C(=O)COC1COC2(CCN(CC3CCOCC3)CC2)C1.O=C(O)C(F)(F)F` (configuration not stated), 121.3%. In the case of `CCS(=O)(=O)N1CC[C@@H]2[C@H]1CCC(=O)N2CCOC` it was 101.4%; in that of `O=C1CC(NS(=O)(=O)c2ccccc2)CN1Cc1ccccc1` (configuration not stated), 4.424%; in that of `COCCNC(=O)C[C@@H]1COC[C@H]2CN(CC3CCOCC3)C[C@@H]12.O=C(O)C(F)(F)F`, 95.67%.

For `COC[C@]12COC[C@H]1CN(C(=O)C1CC(F)(F)C1)C2`, the “Percent Effect” value is given as -2.486%. In the case of `CN(C)Cc1nc(C(C)(C)NC(=O)c2nc3ccccc3s2)no1`, the “Percent Effect” value is 8.405%. Take `Cc1nc(CNc2ccc(C(=O)NCc3ccco3)cc2C)no1`: the “Percent Effect” value is on record as -9.034%. In the case of `Cc1ccc(C2NC(=O)c3cc(C(C)C)sc3N2)cc1` (configuration not stated), the “Percent Effect” value amounted to 93.7%. On to `CNC(=O)[C@@H]1[C@@H](c2ccccc2)CN2CCN(Cc3cc(C)no3)C[C@H]12`, for which the “Percent Effect” value stood at 101.2%. In the case of `CC(NCc1ccc(C(C)(C)C)cc1)c1ccc(S(C)(=O)=O)cc1` (configuration not stated) it was 2.046%; in that of `CC(NC(=O)c1ccc(CS(C)(=O)=O)o1)c1ccc(F)c(F)c1` (configuration not stated), -18.18%; in that of `Cc1cccc(CN2C(=O)CC[C@@H]3[C@H]2CCN3C(=O)c2ccsc2)n1.O=C(O)C(F)(F)F`, -10.27%.

With `CC[C@@]1(O)CCN(C(=O)c2ccc(-c3cccc(F)c3)cc2)C[C@H]1O`, the “Percent Effect” value is reported as -0.249%. As for `O=C1CSCN1Cc1nc(-c2ccc(N3CCCCC3)cc2)no1`, the “Percent Effect” value was determined as -5.803%.

Regarding `CCN1CCC2(CN(C(=O)N(C)C)CC23CCN(CC2CC2)CC3)C1=O.O=C(O)C(F)(F)F` (configuration not stated), the “Percent Effect” value was -42.34%. Turning to `CC(=O)N(Cc1ncc(C(C)C)o1)C1CCN(CCn2cccn2)C1` (configuration not stated), the “Percent Effect” value is recorded as 8.925%. For `O=C([C@@H]1Cc2[nH]cnc2CN1Cc1cc2ccccc2o1)N1CCCC1`, the “Percent Effect” value is 9.512%. Turning to `COc1ccc(OC)c(C2CCN(C(=O)C3CCN(C(C)C)CC3)C2)c1` (configuration not stated), the “Percent Effect” value was found to be -6.334%.

For `CCOc1ncccc1C(=O)NCC(O)c1ccc(F)c(F)c1` (configuration not stated), the “Percent Effect” value is reported as -43.97%. In the case of `COCCC(=O)N1C[C@H](C(C)C)[C@@H](N(C)C)C1`, the “Percent Effect” value turned out to be 108.6%. Under `COC(=O)c1ccoc1CN(C)CC(=O)N(C)C` stands 115.3%.
